Source: PubChem BioAssay (NCATS)
Records with an inconclusive call do not appear. The source made the active and inactive calls. Calls follow the shape of the dose curve; as a rule, active = well fitted cell-killing curve with a large enough effect; inconclusive = small, poorly fitted or top-dose-only effect; inactive = no such curve, though single readings can be large or run the other way.

assay: qHTS of pediatric cancer cell lines to identify multiple opportunities for drug repurposing: Primary screen for LAN-5 cells (AID 1347100); settings: LAN-5 neuroblastoma viability, CellTiter-Glo luminescence, 48 h; series mostly up to 46 µM
Summary of the method: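 Viability after 48 h compound treatment at 37C, 500-1,000 cells/well, read as ATP luminescence with CellTiter-Glo. Primary screens used 11-point (MIPE, 0.78 nM-46 µM) or 8-point (NPC, 0.59 nM-46 µM) final concentrations; follow-up screens used 11-point dilutions.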
Potency is read from the fitted curve at half-maximal effect.

| SMILES | Potency |
| --- | --- |
| CN1CCN(c2cccc(Nc3nc4c(-c5ccc(S(C)(=O)=O)cc5)cccn4n3)c2)CC1 | 13.2 µM (active) |
| Cc1ccc(C(=O)N(CCCN)[C@@H](c2nc3cc(Cl)ccc3c(=O)n2Cc2ccccc2)C(C)C)cc1 | 0.001 µM (active) |
| COc1cc(F)c(C(C)C)cc1-c1ccc(C(F)(F)F)cc1CN1C(=O)O[C@H](c2cc(C(F)(F)F)cc(C(F)(F)F)c2)[C@@H]1C | 18.7 µM (active) |
| CCCCn1c(=O)n(Cc2ccccc2F)c(=O)c2[nH]c(Cc3ccc(NC(C)=O)cc3)nc21 | inactive |
| CN1C(=O)C[C@H](C(=O)N[C@@H](Cc2cnc[nH]2)C(=O)N2CCC[C@@H]2C(N)=O)NC1=O | 20.9 µM (active) |
| COc1cc(N2CCN(C)CC2)ccc1Nc1nc(N)c(C(=O)c2c(Cl)cccc2Cl)s1 | 16.6 µM (active) |
| CCC(=O)NCC[C@@H]1CCc2ccc3c(c21)CCO3 | inactive |
| CN(C)S(=O)(=O)c1ccc2c(c1)C(=Cc1cc3c([nH]1)CCCC3)C(=O)N2 | 2.35 µM (active) |
| COc1ccc(Cn2ccc3ccc(C(=O)NO)cc32)cc1 | 20.9 µM (active) |
| CCC(c1ccc(O)cc1)C(CC)c1ccc(O)cc1 (configuration not stated) | inactive |
| Nc1ccn([C@@H]2O[C@H](CO)[C@@H](O)[C@H]2O)c(=O)n1 | 0.0935 µM (active) |
| CC1C(=O)OC2C(O)C34C5CC(C(C)(C)C)C36C(OC(=O)C6O)OC4(C(=O)O5)C12O (configuration not stated) | 20.9 µM (active) |
| C=CC[N+]1([C@H]2C[C@H]3[C@@H]4CC[C@H]5C[C@H](O)[C@@H](N6CCOCC6)C[C@]5(C)[C@@H]4CC[C@]3(C)[C@H]2OC(C)=O)CCCC1 | inactive |
| C[C@H]1COC2=C1C(=O)C(=O)c1c2ccc2c1CCCC2(C)C | inactive |
| C[C@@H]1CC=CC=CC=CC=C[C@@H](O[C@@H]2O[C@H](C)[C@@H](O)[C@H](N)[C@H]2O)C[C@@H]2O[C@](O)(C[C@@H](O)C[C@@H]3O[C@@H]3C=CC(=O)O1)C[C@H](O)[C@@H]2C(=O)O | inactive |
| N#CC(c1ccnc(NCCc2cccnc2)n1)c1nc2ccccc2s1 (configuration not stated) | 16.6 µM (active) |
| COc1cc2nccc(Oc3ccc(NC(=O)Nc4cc(C)on4)c(Cl)c3)c2cc1OC | 10.5 µM (active) |
| Cc1csc(-c2nnc(Nc3ccc(Oc4ncccc4-c4ccnc(N)n4)cc3)c3ccccc23)c1 | 0.001 µM (active) |
| CC1=C[C@@H]2[C@@H]([C@@H](O)C[C@@]3(C)[C@H]2C[C@@H](C)[C@]3(O)C(=O)CO)[C@@]2(C)Cc3cnn(-c4ccccc4)c3C=C12 | 23.5 µM (active) |
| CN(C)CCCNC(=O)c1ccc(-c2cc(O)c3ncccc3c2)cc1 | inactive |
| CNC(=O)[C@H](Cc1ccccc1)NC(=O)[C@H](CC(C)C)[C@H](CSc1cccs1)C(=O)NO | inactive |
| CNc1nc(-c2ccc3c(N)n[nH]c3c2)cc(N2C[C@@H](C(=O)NC3CCCCC3)CC[C@@H]2C)n1 | 26.4 µM (active) |
